Measurements: the antibiotic and cytotoxicity screens of Wong et al. (2023)
The whole screen tested about 39,000 compounds, of which about 3,300 (8.5%) were called active. Only a selection was taken, and actives are over-represented in it overall.

What follows are compounds tested on HepG2 (assay: cytotoxicity call (relative viability < 0.9)). Conditions: 10 µM.

Row | Compound | cytotoxicity call
1 | N[C@@H](Cc1ccccc1)c1ccc2c(c1)OCCO2 | inactive
2 | O=C1[O][Pt]2([NH][C@@H]3CCCC[C@H]3[NH]2)[O]C1=O | inactive
3 | Cc1ccc2n[nH]c(CN)c2c1 | inactive
4 | S=C=Nc1cccc(C2(N3CCCCC3)CCCCC2)c1 | active
5 | Cc1cccc(N2CCNCC2)n1 | inactive
6 | NC(=O)N1C[C@@H]2C[C@H]1CN2 | inactive
7 | CCC(C(=O)[O-])C1CCC(C)C(C(C)C(O)C(C)C(=O)C(CC)C2OC3(C=CC(O)C4(CCC(C)(C5CCC(O)(CC)C(C)O5)O4)O3)C(C)CC2C)O1.[Na+] (stereo unspecified) | active
8 | O=C(NC[C@H]1CC[C@@H]2NC[C@@H]2O1)C1CCCC1 | inactive
9 | C[C@@]1(C(=O)O)[C@H]2CC[C@@H](O2)[C@@]1(C)C(=O)O | active
10 | [N-]=[N+]=CC(=O)OCC(N)C(=O)O (stereo unspecified) | active
11 | C[C@H](CO)N1C[C@H](C)[C@H](CN(C)C(=O)Oc2cccc3ccccc23)OCc2cnnn2CCCC1=O | inactive
12 | CC(C)c1csc(CCN)n1 | inactive
13 | CNc1ccc(C(=O)C[C@@H](O)CC[C@@H](C)[C@H]2OC(=O)C[C@@H](O)CC(=O)C[C@@H](O)C[C@@H](O)C[C@@H](O)C[C@@H](O)C[C@@]3(O)C[C@@H](O)[C@H](C(=O)OC)[C@@H](C[C@@H](O[C@@H]4O[C@H](C)[C@@H](O)[C@H](N)[C@@H]4O)\C=C/C=C\C=C/C=C\C=C/C=C\C=C/[C@@H]2C)O3)cc1 | inactive
14 | CN(CC[C@@H](N)CC(=O)N[C@H]1C=C[C@H](n2ccc(N)nc2=O)O[C@@H]1C(=O)O)C(=N)N | inactive
15 | Cc1ccnc(N2CCNCC2)c1 | inactive
16 | NC1(Cc2ccc(Cl)cc2)CC1 | inactive
17 | C[C@H](CO)N1C[C@H](C)[C@H](CN(C)C(=O)Oc2ccccc2)OCc2ccccc2-c2c(n(C)c3ccccc23)C1=O | inactive
18 | CS(=O)(=O)N1CCO[C@]2(COCCN(Cc3ccncc3)C2)C1 | inactive

Row | Compound | cytotoxicity call
19 | C[C@H]1CN([C@@H](C)CO)C(=O)CCCn2nncc2CO[C@H]1CN(C)C(=O)Oc1ccc2ccccc2c1 | inactive
20 | CC(=O)OCC1=C(C(=O)O)N2C(=O)[C@@H](N)[C@H]2SC1 | inactive
21 | CCCCC(=O)N1C[C@@H]2CCNC[C@@H]21 | inactive
22 | COC(=O)[C@]1(Cc2ccccc2N=[N+]=[N-])N=C(c2ccc(OCCCO)cc2)O[C@@H]1c1ccccc1N=[N+]=[N-] | active
23 | CC(C)C12CN3CCN(CC(C3)C1=O)C2 | inactive
24 | O=C(Cc1ccccc1)c1ccccc1 | inactive
25 | N#CCCN1CCCC2(CCCC2)C1 | inactive
26 | C=CCN=C=S | active
27 | C1CC(NC2CCOCC2)CCO1 | inactive
28 | Cc1ccc(C=C2C(=O)NC(=O)NC2=O)cc1 | inactive
29 | CC(=C1C(=O)NC(=O)NC1=O)c1ccc(N)cc1 | inactive
30 | N#Cc1cccnc1N1CCNCC1 | inactive
31 | c1cnc(N2CCOC[C@@]3(CCCNC3)C2)cn1 | inactive
32 | C[C@@H](N)Cc1ccc(O)cc1 | inactive
33 | CCCC[C@@H](C)[C@@H](OC(=O)C[C@@H](CC(=O)O)C(=O)O)[C@H](C[C@@H](C)C[C@H](O)CCCC[C@@H](O)C[C@H](O)[C@H](C)N)OC(=O)C[C@@H](CC(=O)O)C(=O)O | inactive
34 | CN(C)C(=O)CN1CCN(C)C(=O)[C@]12CCN(c1ncccn1)C2 | inactive
35 | c1ccc2c(c1)Nc1ccccc1S2 | active
36 | COc1cc2c(cc1OC)C1C(=O)c3ccc4oc(C(C)C)cc4c3OC1CO2 (stereo unspecified) | active
